Screens from PubChem.
Only some compounds are listed: those with a hit (about 10% of all), similar ones and a draw of the others.
PNC inhibitor: blocks assembly of the perinucleolar compartment | activity change (PNC), negative = inhibition, % at 10 µM | AID 2417 | PC3M PTB-GFP, PNC prevalence imaging, 16 h; active compounds read low | 3.1% of 140,000 active;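 active = readout at or below -70, meaning at least 70% loss of cells showing the perinucleolar compartment, a nuclear body marking cancer cells; inconclusive = readout between -30 and a set limit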;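 note: plate controls were DMSO wells for no effect and camptothecin positive control wells for full effect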
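PC3M cells stably expressing PTB-GFP, 750–1000 cells/well, treated 16 h at 37 °C with compound (23 nl of library stock), in duplicate. After paraformaldehyde fixation and Hoechst stain, imaged at 20x; PNC prevalence scored by image analysis.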
LMNA splice mod: LMNA splicing modulation. Potency, µM (titrated, usually from 46.1 µM), without a hit: top-dose ratio change, negative = inhibition, most hits filed as inhibitors. 0.01% of 200,000 active. HeLa LMNA splicing GFP/RFP minigene ratio, 48 h. AID 1487; active = well fitted inhibition curve with a large enough effect in the signal ratio, with a control signal flat, not every such curve was filed as active; inconclusive = small, poorly fitted or top-dose-only effect, or effect the other way, or a change in a side signal; the % refers to the signal ratio; note: potency is the fitted concentration of half-maximal effect
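S3 HeLa cells stably expressing lamin A-EGFP splicing minigene plus DsRed2, 600 cells/well, 48 h compound exposure at 37C. Laser-scanning cytometry; analysed as GFP (500-530 nm)/RFP (575-640 nm) total intensity ratio; 0.5% DMSO vehicle.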
HPGD block: inhibitors of human 15-hydroxyprostaglandin dehydrogenase (HPGD); P15428; purified HPGD, NADH fluorescence kinetic, PGE2 substrate; Potency, µM, for inactives: top-dose activity change, negative = inhibition, most hits filed as inhibitors; 4.3% of 150,000 active; note: potency is the fitted concentration of half-maximal effect
Target sequence (P15428 whole entry, looked up): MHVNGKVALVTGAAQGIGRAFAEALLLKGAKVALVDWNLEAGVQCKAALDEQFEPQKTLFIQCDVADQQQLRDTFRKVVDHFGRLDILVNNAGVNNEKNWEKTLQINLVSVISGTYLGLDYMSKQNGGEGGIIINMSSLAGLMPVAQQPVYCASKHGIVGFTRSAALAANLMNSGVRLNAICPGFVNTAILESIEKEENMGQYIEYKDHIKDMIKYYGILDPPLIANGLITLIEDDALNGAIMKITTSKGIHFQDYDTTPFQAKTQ
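NADH formation kinetics: reaction with 30 uM PGE2 and 1 mM NAD+ (final), 20 nM enzyme, Tris-HCl pH 8 with Tween 20, after 15 min compound preincubation at room temperature. Fluorescence change, last versus first of five reads.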
12-hLO inh: blocks human 12-lipoxygenase activity; 0.12% of 150,000 active; purified 12-hLO, xylenol orange hydroperoxide absorbance; P18054; Potency, µM (highest dose often 57.1 µM), for the others: at the top dose activity change, negative = inhibition, actives largely listed as inhibitors; active = well fitted inhibition curve with a large enough effect; inconclusive = small, poorly fitted or top-dose-only effect; note: potency is the fitted concentration of half-maximal effect; nearly all actives have a fitted effect of over 55% in size
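Purified human 12hLO (150 nM), preincubated 15 min with compound, then 40 uM arachidonic acid for 30 min, room temperature, Hepes pH 7.0 with 0.01% Triton X-100. Hydroperoxide detected by ferrous iron/xylenol orange; 573/405 nm absorbance ratio gives reaction progress.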
ALDH1A1 inh: blocks purified human ALDH1A1 activity; 7.3% of 220,000 active; AID 1030; Potency, µM (top dose mostly 75.3 µM), for the others: at the top dose activity, negative = inhibition, hits mostly inhibitors; Purified ALDH1A1, NADH fluorescence, propionaldehyde substrate; P00352;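 note: potency is the fitted concentration of half-maximal effect; plate controls were no enzyme wells and a reference inhibitor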
Target sequence (P00352 whole entry, looked up): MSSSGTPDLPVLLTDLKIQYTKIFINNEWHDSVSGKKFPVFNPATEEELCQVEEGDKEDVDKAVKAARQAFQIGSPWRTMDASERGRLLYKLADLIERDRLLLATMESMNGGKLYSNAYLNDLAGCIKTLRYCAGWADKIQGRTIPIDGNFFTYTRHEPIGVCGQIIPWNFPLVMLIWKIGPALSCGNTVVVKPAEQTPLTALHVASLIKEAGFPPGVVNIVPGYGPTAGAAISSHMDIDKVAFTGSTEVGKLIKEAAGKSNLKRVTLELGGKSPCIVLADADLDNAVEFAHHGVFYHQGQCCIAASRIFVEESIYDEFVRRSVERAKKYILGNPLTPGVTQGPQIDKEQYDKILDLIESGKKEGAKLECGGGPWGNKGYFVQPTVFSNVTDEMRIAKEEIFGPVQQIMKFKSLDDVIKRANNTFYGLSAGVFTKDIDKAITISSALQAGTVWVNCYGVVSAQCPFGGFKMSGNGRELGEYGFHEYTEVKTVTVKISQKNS
An asterisk follows results filed as active; ? = inconclusive; nt = no result given; ! = not confirmed by another sample; [ ] = dose if it differs, or a comment. Unless noted, calls come from the whole dose curve; as a rule, active = well fitted inhibition curve with a large enough effect (not every such curve was filed as active); inconclusive = small, poorly fitted or top-dose-only effect, or another doubt; inactive = no such curve, though single readings can be large or run the other way. Unless noted, % is set by controls: 0 for no effect and ±100 for the full control effect.

SMILES | PNC inhibitor | LMNA splice mod | HPGD block | 12-hLO inh | ALDH1A1 inh
c1ccc(CSc2ncnc3c2cnn3Cc2ccccc2)cc1 | -112* | ? | ? | -1% | ?
O=C(O)c1cccc(NCc2ccncc2)c1 | -81* | -3% | -26% | -4% | ?
CCOC(=O)/C(C#N)=C/c1ccc(OC(=O)c2ccccn2)cc1 | 10 | -17% | -15% | -6% | 8.9µM*
CCCCC[C@H](O)/C=C/C1=C(C/C=C\CCCC(=O)O)C(=O)CC1 | nt | nt | -5% | 4% | -9%
COCCCn1c2nc3ccccc3nc2c2c(=O)n(-c3ccccc3OC)c(C)nc21 | -100* | 0% | ? | 5% | -8%
O=S(=O)(Nc1ncccn1)c1ccc(NC(=S)Nc2ccc(Cl)cc2)cc1 | nt | nt | nt | nt | 10µM*
C[C@H]1Cc2c(COc3ccccc3)nc3c(c2CO1)CN(C(=O)NCCc1c[nH]c2ccccc12)CC3 | nt | -12%[9.22 µM] | 1% | -1%[11.4 µM] | 12%[13.5 µM]
CCC(Sc1nc2nccnc2c(=O)n1Cc1ccc(OC)cc1)C(=O)NC1CCCCC1 (centres undefined) | nt | -14%[46 µM] | nt | nt | nt
COC(OC)c1nc(SCC(=O)Nc2cccc(Cl)c2)ncc1C(=O)O | nt | nt | nt | nt | 28µM*
COc1cc(/C=C2\SC(=S)N(Nc3ccccc3)C2=O)cc(OC)c1OC | -3 | ? | -17% | -25% | 7.1µM*
CCC(=O)NNc1ccc(Br)cc1 | nt | nt | nt | nt | -2%
Cn1c(CO)cnc1SCC(=O)c1ccc(Cl)cc1 | nt | ? | nt | nt | 22µM*
O=C(c1cccs1)[C@@H]1[C@@H]2C(=O)N(Cc3ccc4c(c3)OCO4)C(=O)[C@@H]2C2c3ccccc3C=CN21 (some centres undefined) | 8 | 8% | ? | -14% | 14µM*
Cc1oc2ncn(CC(C)C)c(=O)c2c1C(=O)N1CCN(c2cccc(C(F)(F)F)c2)CC1 | nt | -4%[46 µM] | nt | nt | nt
O=[N+]([O-])c1cc(CN2CCN(c3cccc(C(F)(F)F)c3)CC2)c2cccnc2c1O | nt | ? | nt | nt | 18µM*
COc1ccc(C(=O)CSc2nnnn2Cc2ccccc2)cc1 | -15 | -8% | -19% | -6% | 13µM*
CC(C)C1NC(=O)[C@H](CCCCN)NC(=O)[C@@H](Cc2c[nH]c3ccccc23)NC(=O)[C@H](Cc2ccc(O)cc2)NC(=O)[C@H](C)N(C)C(=O)[C@H](Cc2ccccc2)NC1=O (some centres undefined) | nt | -14% | 4% | nt | -12%
CCCN(CCC)c1nn2c(=O)c(C(=O)NCc3cc(Br)ccc3OC)cnc2s1 | nt | -7%[46 µM] | nt | nt | nt
Cc1ccc(C2C(C#N)=C(N)N(N(C)C)C3=C2C(=O)CCC3)cc1 (centres undefined) | -2 | 10% | -7% | 1% | -7%
CC1=C(/C=C/C(C)=C/C=C/C(C)=C/C(=O)Nc2ccc(O)cc2)C(C)(C)CCC1 | nt | ? | -9% | 3% | 20µM*!
COC(=O)c1cc(N=CC2=C(O)CC(C)(C)CC2=O)cc(C(=O)OC)c1 | 44 | -9% | -13% | -2% | ?
COc1ccc(NC(=O)N/C=C/c2ccco2)cc1 | nt | nt | nt | nt | 28µM*
Fc1ccc(N/N=C2/CC(c3ccccc3)Oc3ccccc32)c(F)c1 (centres undefined) | -94* | 20% | -29% | ? | ?
CCOc1ccc(C(c2c(O)cc(C)n(CCOC)c2=O)N2CCN(c3ccccc3)CC2)cc1 (centres undefined) | nt | -15%[46 µM] | nt | nt | nt
Cc1nc2ccccc2nc1-c1ccc(N=[N+]([O-])c2ccc(-c3nc4ccccc4nc3C)cc2)cc1 | nt | nt | -1% | 3%[11.4 µM] | 2%[13.5 µM]
SMILES | PNC inhibitor | LMNA splice mod | HPGD block | 12-hLO inh | ALDH1A1 inh
CCc1ccccc1NC(=O)N1CCN(Cc2nc3ccc(C)cc3o2)CC1 | nt | 7%[46 µM] | nt | nt | nt
COCCCn1c(=O)/c(=C\c2ccccc2OC(F)F)s/c1=C(/C#N)C(=O)N1CCOCC1 | nt | -24%[46 µM] | nt | nt | 6.3µM*
CCOC(=O)Cc1ccc(NC(=O)N2CC(CC)Oc3ccccc32)cc1 (centres undefined) | nt | -7%[46 µM] | nt | nt | nt
COc1ccc(-c2ccc(Nc3ccc(C(=O)N4CCOCC4)cc3)nn2)cc1OC | -2 | -17% | 18µM* | 1% | 0%
O=C(Nc1ccc(N2CCOCC2)c(Cl)c1)c1ccccc1Cl | nt | 29%[46 µM] | nt | nt | 7%
COc1ccc(N(Cc2cccs2)C(=O)c2ccc(Br)o2)cc1 | nt | 30%[46 µM] | nt | nt | nt
Cc1cc(C)cc(N=Cc2[nH]c3ccc(Br)c(Cl)c3c2O)c1 | -28 | -7% | ? | -8% | 7.9µM*
CCOC(=O)c1ccc(NC=C2C(=O)OC3(CCCCC3)OC2=O)cc1 | 15 | 13% | -14% | -1% | ?
Cc1c(Cl)cccc1NC(=O)Cn1cccc1 | 0 | ? | 18µM* | 2% | 8%
COc1ccc(OC)c(N=c2oc3c(OC)cccc3cc2C(=O)NCc2ccco2)c1 | 33 | -1% | -4% | -8% | 1%
N#CCCSc1nc(N2CCOCC2)c2c(c1C#N)CCCC2 | ? | 16% | -4% | -4% | 13µM*
O=Cc1cccc(OC(=O)c2ccc(Cl)cc2Cl)c1 | 48 | 2% | 16µM* | -20% | -14%
CSc1ccc(C(=O)C2CCCN(C(=O)c3csc(C(C)=O)c3)C2)cc1 (centres undefined) | nt | 1%[46 µM] | nt | nt | 2µM*
N#Cc1cc(C(=O)c2cc(Cl)ccc2O)cn(-c2ccccc2)c1=O | 2 | ? | -15% | -2% | -5%
CC1(C)CC(=O)C(C=Nc2ccc(NC3=C(C#N)C(=O)CC(C)(C)C3)cc2)=C(O)C1 | nt | 6%[46 µM] | nt | nt | 7.1µM*
Nc1c(-c2cccc([N+](=O)[O-])c2)nc2ccccn12 | -21 | 4% | -22% | 0% | 7.5µM*
COc1ccc(C(=O)CSc2nnc(-c3cc4ccccc4cc3O)n2Cc2ccco2)cc1 | -23 | ? | -30% | -8% | ?
Cc1c(Cl)cccc1-n1nnnc1-c1cccs1 | ? | 18% | -6% | -4% | 11µM*
Cc1ccc2c(c1)nnn2C1CCN(C(=O)C2CCCCC2)CC1 | ? | ? | -5% | -4% | 7.9µM*
CCCn1ccc2c(OCC(=O)Nc3ccc(OC)c(OC)c3)cccc2c1=O | nt | -13%[46 µM] | nt | nt | nt
CC(C)NC(=O)C1CCN(C(=O)N2CCOc3ccc(Cl)cc32)CC1 | nt | -11%[46 µM] | nt | nt | nt
O=C(OCC(=O)N1CCCC1)c1ccc(S(=O)(=O)Nc2ccccc2)cc1 | nt | 4%[46 µM] | nt | nt | -5%
O=C(O)C1C2C=CC(O2)C1C(=O)Nc1ccc(S(=O)(=O)Nc2ccccc2)cc1 (centres undefined) | -19 | -16% | ? | -25% | 1.1µM*
COC(=O)c1onc(-c2ccccc2)c1C(=O)OC | 7 | 2% | -7% | 2% | 10%
CNc1nc(Sc2ccccc2)cc(C(F)(F)F)n1 | 18 | 11% | 35µM* | -4% | 35µM*
CCCS(=O)(=O)NCCc1cc2cc(C)c(C)cc2[nH]c1=O | -100* | -11% | -23% | -7% | 1%
CN(CC(=O)NCc1ccccn1)S(=O)(=O)c1ccc(Br)cc1 | nt | 22%[46 µM] | nt | nt | 8%
Cc1ccc(N2C(=O)C3CC(c4ccccc4)=C4C5C=CC(C6C(=O)N(c7ccc(C)cc7)C(=O)C56)C4C3C2=O)cc1 (centres undefined) | ? | -7% | -7% | -2% | 1.1µM*
Fc1c(F)c(F)c(N=Cc2ccc3ncccc3c2)c(F)c1F | -30 | -4% | -7% | -2% | 8.9µM*
